From PubChem BioAssay (EPA / NIEHS)
Calls of active or inactive are those of the source. The calls were made as follows: active = hit-call score of the fitted dose curve at least 0.9, where 1 is the maximum; inactive = score below 0.9.

Experiment: CCTE_Harrill_HTTr_Viability_MCF7: CCTE's 6-hour Cell Viability Assessment for the High-Throughput Transcriptomics (HTTr) Platform, in MCF-7 cells cultured in DMEM + 10% fetal bovine serum, Harrill Lab (AID 2284010)
Summary of the method: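 PI exclusion, high-content imaging; 8-pt dilution series, 6 h exposure; bidirectional fit vs DMSO (neg. ctrl/baseline); gain of signal = loss of membrane integrity.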
For CCCOC(=O)c1cc(O)c(O)c(O)c1, the outcome was “inactive”. In the case of O=C(OCCCCCCOC(=O)c1ccccc1)c1ccccc1, the outcome is reported as “inactive”. With Clc1cc(Cl)c2c(c1)N=C1CCCCCN1C2 the outcome was “inactive”. For CO[C@H]1/C=C/O[C@@]2(C)Oc3c(C)c(O)c4c(O)c(c(/C=N/N5CCN(C)CC5)c(O)c4c3C2=O)NC(=O)/C(C)=C\C=C\[C@H](C)[C@H](O)[C@@H](C)[C@@H](O)[C@@H](C)[C@H](OC(C)=O)[C@@H]1C, the outcome was “inactive”. With CC[C@H](NC(=O)c1cc(F)ccc1NS(=O)(=O)c1cccc2cccnc12)c1ccccc1 the outcome was “inactive”. In the case of O=c1[nH]sc2ccccc12, the outcome is reported as “inactive”. With O=c1ccc2ccccc2o1 the outcome was “inactive”. With CCCCCCCC[Si](OCC)(OCC)OCC the outcome was “inactive”. With CCCCOC(=O)CC(CC(=O)OCCCC)(OC(C)=O)C(=O)OCCCC the outcome was “inactive”. For CC(O)CC(C)(C)O (configuration not stated), the outcome was “inactive”. In the case of CCN(CC)C(=O)c1cc(S(=O)(=O)Cc2ccccc2)c(N2CCC(c3ccccc3)CC2)cc1N(CC)CCN(C)C, the outcome is reported as “inactive”. With CCCCCc1ccc(N)cc1 the outcome was “inactive”. In the case of Cc1ncc(CO)c(CO)c1O, the outcome is reported as “inactive”. With CCOC(=O)O[C@H](C)OC(=O)c1ccc2c(c1)cc(C(=O)NC1CCN(C(C)C)CC1)n2Cc1cc(-c2ccc(Cl)s2)on1 the AC50 was 76.7 µM (active). In the case of CCCCCCCCCCCCO, the outcome is reported as “inactive”. For C[C@]12CC[C@@H]3c4ccc(O)cc4CC[C@H]3[C@@H]1CCC2=O, the outcome was “inactive”. For CCCCCCCCOc1ccc(C(=O)c2ccccc2)c(O)c1, the outcome was “inactive”. With COc1ccc2cc(S(=O)(=O)N[C@H](CC(=O)N[C@H](Cc3ccc(CN4[C@H](C)CCC[C@@H]4C)cc3)C(=O)N(C)C(C)C)c3ccc4c(c3)OCO4)ccc2c1 the outcome was “inactive”. For O=C(O)c1ccccc1-n1cc(C(=O)O)c(=O)c2cc(Nc3c(F)cc(F)cc3Cl)c(Cl)cc21, the outcome was “inactive”. With CC[C@@H]1C[C@H](N(Cc2cc(C(F)(F)F)cc(C(F)(F)F)c2)C(C)=O)c2cc(C(F)(F)F)ccc2N1C(=O)OC(C)C the outcome was “inactive”. With Cc1ccc2oc(CN(Cc3ccccc3)C(=O)Nc3c(F)cc(F)cc3F)c(-c3ccc(Cl)cc3)c2c1 the outcome was “inactive”. With O=C1O[C@H]([C@@H](O)CO)C(O)=C1O the outcome was “inactive”. With Oc1ccccc1 the outcome was “inactive”. In the case of CCO[Si](CCCNC(N)=O)(OCC)OCC, the outcome is reported as “inactive”. In the case of Clc1ccccc1C(c1ccccc1)(c1ccccc1)n1ccnc1, the outcome is reported as “inactive”. For COc1cccc([C@H](O)C2CCN(CCc3ccc(F)cc3)CC2)c1OC, the outcome was “inactive”. In the case of Cc1cn([C@H]2C[C@H](N=[N+]=[N-])[C@@H](CO)O2)c(=O)[nH]c1=O, the outcome is reported as “inactive”. With CC(C)(C)c1cc(/C=C2\SC(N)=NC2=O)cc(C(C)(C)C)c1O the outcome was “inactive”. With Cc1cccc2ccccc12 the outcome was “inactive”. For CCCCCCCCCCCC[N+](C)(C)C, the outcome was “inactive”. In the case of O=CCCCC=O, the outcome is reported as “inactive”. With c1ccc2ccccc2c1 the outcome was “inactive”. In the case of Cc1oc2c(NC(=O)c3c(Cl)cccc3Cl)cccc2c1C(C)(C)O, the outcome is reported as “inactive”. With CN1C(=O)CC[C@H]1c1cccnc1 the outcome was “inactive”. With c1ccc(C[n+]2cccc3ccccc32)cc1 the outcome was “inactive”. In the case of CCN(Cc1cccc(S(=O)(=O)O)c1)c1ccc(C(=C2C=CC(=[N+](CC)Cc3cccc(S(=O)(=O)O)c3)C=C2)c2ccccc2S(=O)(=O)[O-])cc1, the outcome is reported as “inactive”.

Experiment: CCTE_Harrill_HTTr_Apoptosis_MCF7: CCTE's 6-hour Apoptosis Assessment for the High-Throughput Transcriptomics (HTTr) Platform, in MCF-7 cells cultured in DMEM + 10% fetal bovine serum, Harrill Lab (AID 2284011)
Summary of the method: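 MCF-7 (DMEM + 10% FBS), 384-well; 8-pt dilution series, 6 h chemical exposure; caspase-3/7 activation via CellEvent Caspase 3/7 Green, HCI; bidirectional fit vs DMSO.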
For CCCOC(=O)c1cc(O)c(O)c(O)c1, the outcome was “inactive”. With O=C(OCCCCCCOC(=O)c1ccccc1)c1ccccc1 the outcome was “inactive”. With Clc1cc(Cl)c2c(c1)N=C1CCCCCN1C2 the outcome was “inactive”. With CO[C@H]1/C=C/O[C@@]2(C)Oc3c(C)c(O)c4c(O)c(c(/C=N/N5CCN(C)CC5)c(O)c4c3C2=O)NC(=O)/C(C)=C\C=C\[C@H](C)[C@H](O)[C@@H](C)[C@@H](O)[C@@H](C)[C@H](OC(C)=O)[C@@H]1C the outcome was “inactive”. With CC[C@H](NC(=O)c1cc(F)ccc1NS(=O)(=O)c1cccc2cccnc12)c1ccccc1 the outcome was “inactive”. In the case of O=c1[nH]sc2ccccc12, the outcome is reported as “inactive”. In the case of O=c1ccc2ccccc2o1, the outcome is reported as “inactive”. For CCCCCCCC[Si](OCC)(OCC)OCC, the outcome was “inactive”. With CCCCOC(=O)CC(CC(=O)OCCCC)(OC(C)=O)C(=O)OCCCC the outcome was “inactive”. With CC(O)CC(C)(C)O (configuration not stated) the outcome was “inactive”. In the case of CCN(CC)C(=O)c1cc(S(=O)(=O)Cc2ccccc2)c(N2CCC(c3ccccc3)CC2)cc1N(CC)CCN(C)C, the outcome is reported as “inactive”. With CCCCCc1ccc(N)cc1 the outcome was “inactive”. In the case of Cc1ncc(CO)c(CO)c1O, the outcome is reported as “inactive”. In the case of CCOC(=O)O[C@H](C)OC(=O)c1ccc2c(c1)cc(C(=O)NC1CCN(C(C)C)CC1)n2Cc1cc(-c2ccc(Cl)s2)on1, the AC50 is reported as 72.2 µM (active). For CCCCCCCCCCCCO, the outcome was “inactive”. With C[C@]12CC[C@@H]3c4ccc(O)cc4CC[C@H]3[C@@H]1CCC2=O the outcome was “inactive”. With CCCCCCCCOc1ccc(C(=O)c2ccccc2)c(O)c1 the outcome was “inactive”. In the case of COc1ccc2cc(S(=O)(=O)N[C@H](CC(=O)N[C@H](Cc3ccc(CN4[C@H](C)CCC[C@@H]4C)cc3)C(=O)N(C)C(C)C)c3ccc4c(c3)OCO4)ccc2c1, the outcome is reported as “inactive”. With O=C(O)c1ccccc1-n1cc(C(=O)O)c(=O)c2cc(Nc3c(F)cc(F)cc3Cl)c(Cl)cc21 the outcome was “inactive”. For CC[C@@H]1C[C@H](N(Cc2cc(C(F)(F)F)cc(C(F)(F)F)c2)C(C)=O)c2cc(C(F)(F)F)ccc2N1C(=O)OC(C)C, the outcome was “inactive”. With Cc1ccc2oc(CN(Cc3ccccc3)C(=O)Nc3c(F)cc(F)cc3F)c(-c3ccc(Cl)cc3)c2c1 the outcome was “inactive”. In the case of O=C1O[C@H]([C@@H](O)CO)C(O)=C1O, the outcome is reported as “inactive”. For Oc1ccccc1, the outcome was “inactive”. With CCO[Si](CCCNC(N)=O)(OCC)OCC the outcome was “inactive”. In the case of Clc1ccccc1C(c1ccccc1)(c1ccccc1)n1ccnc1, the outcome is reported as “inactive”. With COc1cccc([C@H](O)C2CCN(CCc3ccc(F)cc3)CC2)c1OC the outcome was “inactive”. For Cc1cn([C@H]2C[C@H](N=[N+]=[N-])[C@@H](CO)O2)c(=O)[nH]c1=O, the outcome was “inactive”. For CC(C)(C)c1cc(/C=C2\SC(N)=NC2=O)cc(C(C)(C)C)c1O, the outcome was “inactive”. For Cc1cccc2ccccc12, the outcome was “inactive”. In the case of CCCCCCCCCCCC[N+](C)(C)C, the outcome is reported as “inactive”. In the case of O=CCCCC=O, the outcome is reported as “inactive”. For c1ccc2ccccc2c1, the outcome was “inactive”. In the case of Cc1oc2c(NC(=O)c3c(Cl)cccc3Cl)cccc2c1C(C)(C)O, the outcome is reported as “inactive”. For CN1C(=O)CC[C@H]1c1cccnc1, the outcome was “inactive”. For c1ccc(C[n+]2cccc3ccccc32)cc1, the outcome was “inactive”. In the case of CCN(Cc1cccc(S(=O)(=O)O)c1)c1ccc(C(=C2C=CC(=[N+](CC)Cc3cccc(S(=O)(=O)O)c3)C=C2)c2ccccc2S(=O)(=O)[O-])cc1, the outcome is reported as “inactive”.
